This is a sample that favours compounds with a hit; in the whole collection about 3.5% have one here.
MITF inh: blocks human microphthalmia-associated transcription factor | AlphaScreen MITF homodimerization, bead proximity signal | inhibition, % at 2.6 µM | actives 0.91% (n = 650,000); in the data active = inhibition above about 50%;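 note: 0% = vehicle wells with protein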
GPR151 activ: activators of human GPR151; PathHunter beta-arrestin GPR151 cells, luminescence; activation, % at 11.2 µM; actives 1% (n = 650,000); AID 1508602; in the data active = activation above about 4.9%;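 note: 0% = median of compound wells and 100% = cells with positive control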
Target sequence (Q8TDV0 whole entry, looked up): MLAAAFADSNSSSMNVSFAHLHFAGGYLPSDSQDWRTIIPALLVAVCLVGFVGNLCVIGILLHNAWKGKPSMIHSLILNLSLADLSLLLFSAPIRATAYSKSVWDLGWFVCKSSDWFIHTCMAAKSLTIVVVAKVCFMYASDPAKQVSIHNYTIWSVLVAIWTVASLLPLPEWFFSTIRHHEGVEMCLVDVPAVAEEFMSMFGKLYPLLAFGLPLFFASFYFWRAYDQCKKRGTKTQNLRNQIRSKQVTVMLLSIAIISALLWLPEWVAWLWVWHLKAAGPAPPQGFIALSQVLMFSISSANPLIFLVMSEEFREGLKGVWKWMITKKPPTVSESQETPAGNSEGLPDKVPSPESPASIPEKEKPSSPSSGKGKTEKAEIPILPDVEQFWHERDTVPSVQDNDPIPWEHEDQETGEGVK
TEAD-YAP inh: TEAD-YAP interaction inhibition | HEK-TIYL cells, TEAD-Gal4/YAP UAS-luciferase luminescence | inhibition, % at 9.12 µM | actives 1.4% (n = 640,000) | AID 1259422; in the data active = inhibition above about 32%;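 note: 0% = median of test compound wells and 100% = reference inhibitor wells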
FBW7 activator: activators of human E3 ligase FBW7; Q969H0; AlphaScreen FBW7–phospho-cyclin E peptide binding, activator screen; normalized activity (activation), % at 26.1 µM; actives 0.13% (n = 650,000); AID 1259310; in the data active = normalized activity above about 1.9%;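 note: purified mutant Fbw7 with reduced substrate affinity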
MITF inh conf: confirmation of human MITF inhibitors; actives 16% (n = 4,700); shares compounds with MITF inh; inhibition, % at 2.6 µM; AID 1259372; AlphaScreen MITF homodimerization, biotin/His-MITF beads;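 active = inhibition above a cutoff derived from the DMSO control wells, cut at about 28% in these data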;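 note: 0% = MITF dimer wells with DMSO only; inhibitors lower the bead chemiluminescence by keeping MITF from dimerizing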
AlphaScreen DR: optically interferes with AlphaScreen signal in dose response; shares compounds with MITF inh; AID 1259373; IC50, µM; actives 6% (n = 480); AlphaScreen optical interference counterscreen, cell-free; call rule not given here
AS interf ctr: optically interferes with AlphaScreen signal; shares compounds with MITF inh; LysRS AlphaScreen counterscreen, signal interference, triplicate; inhibition, % at 2.6 µM; actives 7.6% (n = 4,700);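 active = inhibition above a cutoff derived from the DMSO control wells, cut at about 30% in these data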
The depositor's hits bear a star; / = no result given.

SMILES | MITF inh | GPR151 activ | TEAD-YAP inh | FBW7 activator | MITF inh conf | AS interf ctr | others
COc1cc(CN2CCN(C)C(CCO)C2)cc(Cl)c1OC (configuration not stated) | 1 | -1 | -6 | 0 | / | /
OCCN1CCN(Cc2cccc(Cl)c2)CC1 | 83* | -1 | 3 | 1 | 1 | 4
COc1ccc(N2CCN(Cc3ccc(F)cc3F)CC2)cc1 | 56* | -2 | -3 | 0 | / | /
CNc1ccc(Cl)cc1C(=O)c1ccccc1 | 1 | -1 | -6 | 0 | / | /
COc1ccccc1CN1CCN(Cc2ccccc2C)CC1 | 78* | 0 | -8 | 0 | 7 | 9
CC(C)C[C@H]1NC(=O)[C@H]2CN(Cc3ccccn3)CCN2C1=O | 6 | -1 | 14 | 0 | / | /
O=c1cccc2n1CC1CC2CN(CC#CCC(O)(c2ccccc2)c2ccccc2)C1 (configuration not stated) | 2 | 1 | 17 | 0 | / | /
CCC(C)N1CCN(Cc2cc(OC)c(OC)cc2OC)CC1 (configuration not stated) | 64* | -1 | -5 | 0 | -1 | 2
COc1ccc(CN2CCN(Cc3ccccc3C)CC2)cc1Br | 83* | 0 | 1 | 0 | -2 | 2
O=[N+]([O-])c1cccc(CN2CCN(c3ccccc3)CC2)c1 | 36 | 0 | 4 | 0 | / | /
COc1ccccc1CN1CCN(C(=O)COc2ccccc2)CC1 | 39 | -1 | 5 | 0 | / | /
COc1ccc(CN2CCN(c3ccc(OC)cc3)CC2)cc1 | 14 | 0 | -7 | 0 | / | /
CC[C@@]1(O)C(=O)OCc2c1cc1n(c2=O)Cc2cc3c(O)cccc3nc2-1 | 34 | -2 | 78* | 0 | / | /
COc1ccc(CN2CCN(Cc3ccc(Cl)cc3)CC2)cc1Br | 80* | -1 | 12 | 0 | 6 | 7
O=[N+]([O-])c1ccc(N2CCNCC2)cc1NCCO | 3 | 0 | -25 | 0 | / | /
Fc1cccc(F)c1CN1CCN(c2ccccc2)CC1 | 56* | -1 | 6 | 0 | 3 | -7
CCC(C)N1CCN(Cc2cccc(Br)c2)CC1 (configuration not stated) | 73* | 1 | 9 | 0 | 8 | 15
CN1CCN(Cn2nnc3ccccc32)CC1 | 10 | -1 | 6 | 1 | / | /
COc1cccc(CNC(=O)c2cn(Cc3ccccc3)c3cc(-c4cn[nH]c4)ccc23)c1 | -3 | 2 | 0 | 0 | / | /
CCn1c(O)c(C(c2ccccn2)c2c(O)n(CC)c(=S)[nH]c2=O)c(=O)[nH]c1=S | 54* | 1 | 5 | 0 | 20 | 56*
CCOC(=O)C1C2NC(=S)N(c3ccc(CC)cc3)C1(C)Oc1c(OCC)cccc12 (configuration not stated) | 54* | -1 | 5 | 0 | 42* | 27 | AlphaScreen DR=>5.5
CNc1ccccc1C(=O)O | -11 | -3 | 1 | 1 | / | /
COc1ccccc1CCNCc1ccccc1OC | 52* | 0 | -7 | 0 | 2 | -8
CC(C)N1CCN(Cc2ccccc2C(F)(F)F)CC1 | 61* | 0 | 6 | 0 | -7 | -6
CN1C(=O)[C@]23CC4=CC=C[C@H](O)[C@H]4N2C(=O)[C@@]1(CO)SS3 | -4 | -2 | 88* | 0 | / | /
SMILES | MITF inh | GPR151 activ | TEAD-YAP inh | FBW7 activator | MITF inh conf | AS interf ctr | others
Cc1cccc(C)c1-n1nnnc1C1(NCCc2c(C)[nH]c3c(Cl)c(Cl)ccc23)CCCCC1 | 13 | 0 | 11 | 0 | / | /
COc1ccc(CN2CCN(CCO)CC2)cc1Br | 77* | -1 | -2 | 0 | 5 | -2
CCOc1cc2c(cc1OCC)-n1cccc1C(c1coc3ccccc3c1=O)NC2 (configuration not stated) | 9 | 1 | -13 | 1 | / | /
CCN1CCN(Cc2cc(Cl)ccc2O)CC1 | 8 | 0 | 2 | 0 | / | /
CCOC(=O)C1=C(N)Oc2ccccc2C12C(=O)N(C)C(C)=C2C(C)=O (configuration not stated) | 5 | 1 | -5 | 1 | / | /
Cc1cc2nnn(C[C@@H](C)N)c2cc1C | 7 | 2 | 15 | 0 | / | /
CC(C)N1CCN(Cc2cccnc2)CC1 | 74* | 0 | 13 | 0 | 4 | 7
CN1CCN(Cc2ccc(C(F)(F)F)cc2)CC1 | 56* | 0 | 1 | 0 | 0 | 3
Cc1ccc2onc(CC(=O)N3CCN(Cc4ccc5c(c4)OCO5)CC3)c2c1 | 7 | 1 | -15 | 1 | / | /
O=C(Cc1ccc(Cl)cc1)N1CCN(Cc2ccccc2)CC1 | 1 | 2 | -7 | 0 | / | /
CC(C)(C)NCC(O)c1cccc([N+](=O)[O-])c1 (configuration not stated) | 8 | 0 | 9 | 0 | / | /
C[C@]12CCC(=O)C=C1CC[C@@H]1[C@@H]2CC[C@]2(C)C(=O)CC[C@@H]12 | 2 | -1 | -6 | 1 | / | /
N/C(=N\[N+](=O)[O-])N/N=C\c1ccc(-c2ccc(O)c(C(=O)O)c2)o1 | 75* | -1 | -8 | -1 | 79* | 11 | AlphaScreen DR=>6.5
Cc1cc(Cl)ccc1OCC(=O)N1CCN(Cc2ccccc2)CC1 | 3 | 1 | 7 | 0 | / | /
CC(C)c1ccc(CC2(CCc3ccncc3)C(=O)NC(=O)NC2=O)cc1 | -10 | 1 | -3 | 0 | / | /
CCc1ccccc1NC(=O)CCc1nc(C2=CCN(C)CC2)no1 | 3 | 0 | -1 | 0 | / | /
COc1ccccc1CN1CCN(Cc2ccc(F)cc2)CC1 | 81* | -1 | -5 | 0 | 6 | 18
COc1cccc(N2CCN(Cc3cccc([N+](=O)[O-])c3)CC2)c1 | 51* | 1 | -10 | 0 | 4 | 4
CC(C)CC(C(=O)Nc1ccc(Cl)cc1C(=O)c1ccccc1)N1C(=O)c2ccccc2C1=O (configuration not stated) | 4 | 0 | 3 | 0 | / | /
OCCN1CCN(Cc2cccc(Cl)c2Cl)CC1 | 65* | -1 | -7 | 0 | -2 | 0
COc1ccc(-c2nc(CSCC(=O)N3CCC4(CC3)OCCO4)c(C)o2)cc1OC | 0 | 0 | -6 | 0 | / | /
Cc1cccc(CN2CCN(Cc3ccccc3Cl)CC2)c1 | 51* | 0 | -2 | 0 | 10 | 15
CC(C)N1CCN(Cc2cccc(Br)c2)CC1 | 82* | 0 | 12 | 0 | 14 | 13
CC(=O)c1ncc(C(F)(F)F)cc1N1CCN(C)CC1 | -7 | -1 | -11 | 0 | / | /
COc1ccc(CN2CCN(Cc3cccc(C)c3)CC2)cc1Br | 70* | -1 | 0 | 0 | 21 | 8
O=C(CN1C2CCC1CC(O)(c1ccccc1F)C2)NCC1CC1 (configuration not stated) | -1 | 0 | -2 | 0 | / | /

Screening data: PubChem, The Scripps Research Institute Molecular Screening Center
